These results are taken from PubChem BioAssay (NCATS).

Experiment [1] deals with Cytochrome P450 1A2 (Homo sapiens) (UniProt P05177). The experiment in a line: p450-cyp1a2 (AID 410; calls by dose curve; also: potency is read from the fitted curve at half-maximal effect;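 as to activity change, negative = inhibition: -100% = full effect of reference inhibitor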). In a few lines: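 Inhibition was calculated relative to 57 uM furafylline (full inhibition). The reaction used human CYP1A2 at 20nM with Luciferin-ME at its Km, 100uM, driven by an NADPH-regenerating system for 60 min at room temperature.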
Cytochrome P450 1A2 (Homo sapiens), sequence (P05177 whole entry, looked up): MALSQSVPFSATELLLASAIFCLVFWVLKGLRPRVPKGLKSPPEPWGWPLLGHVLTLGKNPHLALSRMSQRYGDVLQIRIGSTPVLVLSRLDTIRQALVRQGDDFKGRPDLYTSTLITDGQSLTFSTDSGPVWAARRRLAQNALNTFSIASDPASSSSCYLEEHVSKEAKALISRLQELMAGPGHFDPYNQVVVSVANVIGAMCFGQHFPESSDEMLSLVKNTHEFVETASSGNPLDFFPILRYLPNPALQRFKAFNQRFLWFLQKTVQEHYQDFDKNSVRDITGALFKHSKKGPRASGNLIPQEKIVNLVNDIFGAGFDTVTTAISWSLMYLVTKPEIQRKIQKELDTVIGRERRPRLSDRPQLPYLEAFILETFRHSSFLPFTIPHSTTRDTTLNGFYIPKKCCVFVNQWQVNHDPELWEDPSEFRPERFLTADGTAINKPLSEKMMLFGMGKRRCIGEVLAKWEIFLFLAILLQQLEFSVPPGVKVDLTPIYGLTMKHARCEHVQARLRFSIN
Experiment [2] in a line: NFAT Signaling Pathway (AID 444; active = well fitted curve in either direction with a large enough effect, not every such curve was filed as active;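 also: carbachol stimulus at about its EC50 of 1 µM final; % is scaled to controls: 0 for no effect and ±100 for the full control effect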). To be noted: Jurkat NFAT-bla M1, carbachol, beta-lactamase ratio, 5 h; at 7.69 µM (top of the series) unless noted. In a few lines:
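Jurkat cells carrying an NFAT-driven β-lactamase reporter and co-transfected muscarinic M1 receptor were treated with compound plus carbachol (1 uM final, an EC50 level) for 5 h at 37 °C. CCF4 loading followed for 1 h at RT; 460/530 nm ratio gave %activity.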

Experiment [3] is described as follows: Stat Signaling Pathway (AID 446; active = well fitted curve in either direction with a large enough effect, not every such curve was filed as active;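 also: ME-180 cervical cancer cells given 40 pM IL-6 alongside compound; SIE-controlled beta-lactamase reporter measured as 460/530 nm FRET emission ratio; % is scaled to controls: 0 for no effect and ±100 for the full control effect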). To be noted: ME-180 SIE beta-lactamase reporter, IL-6 stimulated, 5 h; at 7.69 µM (top of the series) unless noted. In a few lines:
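ME-180 cells carrying a SIE-driven beta-lactamase reporter are stimulated with 40 pM IL-6 for 5 h at 37C in the presence of compound. The 460/530 nm FRET substrate ratio is read after 2.5 h at RT. Data are normalised to 300 pM IL-6 and to 125 nM JAK inhibitor controls.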

In experiment [4] the target is Glucocorticoid receptor (Homo sapiens) (UniProt P04150). Put plainly: GR-GFP Redistribution (AID 450;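 active = compounds whose dose series gives a full or clear partial fitted curve of increased nuclear translocation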; also: potency is read from the fitted curve at half-maximal effect). To be noted: U2OS GR-GFP nuclear translocation, laser cytometry, 2 h.
Glucocorticoid receptor (Homo sapiens), sequence (P04150 whole entry, looked up): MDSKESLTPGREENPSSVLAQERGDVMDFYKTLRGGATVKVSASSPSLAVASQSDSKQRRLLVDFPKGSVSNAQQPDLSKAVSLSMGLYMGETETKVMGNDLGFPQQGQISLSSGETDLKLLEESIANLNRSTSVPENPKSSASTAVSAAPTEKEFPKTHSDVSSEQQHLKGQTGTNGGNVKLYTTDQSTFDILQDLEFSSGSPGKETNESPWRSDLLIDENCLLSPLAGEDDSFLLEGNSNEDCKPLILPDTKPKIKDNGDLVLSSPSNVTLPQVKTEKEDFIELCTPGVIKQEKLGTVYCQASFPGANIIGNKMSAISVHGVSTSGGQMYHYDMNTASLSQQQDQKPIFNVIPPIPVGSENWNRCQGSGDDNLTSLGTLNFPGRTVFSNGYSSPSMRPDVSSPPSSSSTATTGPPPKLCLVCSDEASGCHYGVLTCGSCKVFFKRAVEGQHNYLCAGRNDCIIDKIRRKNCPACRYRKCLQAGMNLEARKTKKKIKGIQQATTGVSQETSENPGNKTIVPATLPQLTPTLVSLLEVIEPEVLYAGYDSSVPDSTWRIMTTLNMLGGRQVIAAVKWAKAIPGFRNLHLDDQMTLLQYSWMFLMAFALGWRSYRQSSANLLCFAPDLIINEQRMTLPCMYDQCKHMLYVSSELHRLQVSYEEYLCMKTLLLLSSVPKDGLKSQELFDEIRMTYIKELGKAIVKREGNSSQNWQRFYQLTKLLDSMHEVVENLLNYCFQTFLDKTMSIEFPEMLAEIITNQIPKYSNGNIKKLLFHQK
The target is the same in experiment [5]. The experiment in a line: GR-EFC Redistribution (AID 451; calls by dose curve; also: potency is read from the fitted curve at half-maximal effect). The conditions noted are these: CHO-K1 GR-EFC translocation, beta-gal luminescence, 2 h. In a few lines:
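CHO-K1 cells stably expressing nuclear-localized β-gal enzyme acceptor and GR fused C-terminally to the enzyme donor fragment; ligand-driven nuclear translocation restores β-gal by complementation. Compounds titrated up to 46 uM final, 2 h at 37 °C; luminescence read.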

Experiment [6] deals with Mitogen-activated protein kinase 10 (Mus musculus) (UniProt Q61831). The experiment in a line: JNK3 AlphaScreen Assay (AID 530; active = well fitted curve in either direction with a large enough effect, not every such curve was filed as active;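 also: kinase came from lysate of stimulated human HepG2 cells; signal reports phosphorylation of biotinylated GST-cJun 1-79 at Ser73 with 10 µM ATP; % is scaled to controls: 0 for no effect and ±100 for the full control effect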). In a few lines:
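JNK3 came from HepG2 lysates pre-activated with IL-1beta and TNF-alpha and phosphorylated biotinylated GST-cJun (1-79) at 10 uM ATP, pH 7.6, room temperature. Compounds were titrated. AlphaScreen signal used anti-phospho-cJun (Ser73) antibody.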

Experiment [7] deals with 3',5'-cyclic-AMP phosphodiesterase 4B (Homo sapiens) (UniProt Q07343). The experiment in a line: qHTS Assay for Inhibitors of PDE-IV (AID 607; active = well fitted activation curve with a large enough effect in the main read-out, with a control signal flat, not every such curve was filed as active; also: % of control where 0% means no effect). The gist of the method:
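HEK293 ACTOne cells with CNG channel (1000/well), endogenous PDE4; membrane potential dye, compounds up to 22.9 uM final. Fluorescence Ex 535/Em 590; RO 20-1724 (100 uM final) as reference.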

For experiment [8], the target named is Guanine nucleotide-binding protein G(i) subunit alpha-1 (Homo sapiens) (UniProt P63096). The experiment in a line: qHTS Assay for Inhibitors of RGS12 GoLoco Motif Activity (Green Fluorophore) (AID 879).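 Also: 0% = labeled peptide with Gαi1 and full inhibition = labeled peptide alone without protein; negative values mean loss of peptide binding seen as reduced polarization.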 In a few lines:
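Fluorescence polarization assay: 50 nM Gαi1 with 10 nM FITC-labeled RGS12 GoLoco peptide in 10 mM Tris pH 7.5, 150 mM NaCl, 0.1 mM GDP, 0.05% NP40, 10 min at room temperature with compound.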

Experiment [9] in a line: qHTS Assay for Identification of Small Molecule Agonists for Thrombopoietin (TPO) Signaling Pathway (AID 917). Also: % is scaled to controls: 0 for no effect and ±100 for the full control effect. The gist of the method: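 Reporter: GpIIb promoter–luciferase in murine Ba/F3 expressing human TPO receptor. Pre-starved of IL-3 overnight; compounds with 26 pM TPO, 24 hrs, 37 C/5% CO2; luminescence read.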
Experiment [10] has as its target Muscarinic acetylcholine receptor M1 (Rattus norvegicus) (UniProt P08482). Put plainly: qHTS Assay for Antagonists of Acetylcholine Muscarinic M1 Receptor: Measurement of IP-One Response (AID 944). Also: nearly all actives have a fitted effect of over 75% in size. In a few lines:
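Steps: plate transfected CHO-M1 cells overnight; add test compound, 10 min; add carbachol (200 nM, EC80) in stimulation buffer with LiCl; incubate 30 min; add labelled IP1 tracer and anti-IP1 antibody in lysis buffer; read HTRF after 10 min.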

For experiment [11], the target named is Pyruvate kinase (Leishmania mexicana) (UniProt Q27686). Put plainly: qHTS Validation Assay for Inhibitors of Leishmania Mexicana Pyruvate Kinase (AID 945).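 Also: 0% = DMSO only neutral control wells.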 The gist of the method:
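Read-out: luminescence from PKLight stop/detection reagent, data normalized to DMSO. Reaction: 0.2 nM E451W LmPYK, 0.5 mM PEP, 0.1 mM ADP, pH 7.2, 1 h room temperature.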

The target of experiment [12] is Pyruvate kinase PKM (Homo sapiens) (UniProt P14618). Put plainly: qHTS Assay for Activators of Human Muscle Pyruvate Kinase (AID 954; active = well fitted curve in the direction sought with a large enough effect, not every such curve was filed as active;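 also: 0% = uninhibited enzyme and -100% = no enzyme or full thiadiazolimine inhibition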). The gist of the method:
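Purified human PKM2 (0.1 nM) with 0.5 mM PEP (Km) and 0.1 mM ADP in 50 mM imidazole pH 7.2, KCl, MgCl2, 1 h at room temperature; ATP formed read by coupled luciferase luminescence. Normalized to no-enzyme/110 uM thiadiazolimine inhibition; 0.3 nM enzyme column for activation.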

Experiment [13] concerns the target Alpha-galactosidase A (Homo sapiens) (UniProt P06280). Put plainly: Counterscreen for Glucocerebrosidase Inhibitors: qHTS Assay for Human alpha-Galactosidase at pH 4.5 (AID 992). Also: 0% is about no effect. The gist of the method: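 Human enzyme (2 nM) with 80 uM 4-methylumbelliferyl alpha-D-galactopyranoside in 50 mM citric acid, 0.005% Tween-20, pH 4.5, 20 min at room temperature. Compounds 0.7 nM–77 uM; fluorescence Ex 365/Em 440 after pH 10 stop; AC50 from Hill fits.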

Experiment [14] concerns the target alpha-glucosidase (Oryza sativa, rice) (UniProt Q653V4). Put plainly: Counterscreen for Glucocerebrosidase Inhibitors: qHTS Assay for Rice alpha-Glucosidase at pH 5.0 (AID 997).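 Also: 0% = full activity with enzyme and -100% = basal without enzyme.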 In a few lines: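 Rice alpha-glucosidase (4 nM final) with 400 uM 4-methylumbelliferyl-alpha-D-glucopyranoside in citrate buffer pH 5.0, 20 min at room temperature, stopped at pH 10; fluorescence 365/440 nm, compounds 0.7 nM–77 uM, AC50 from Hill fits.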

The nature of experiment [15]: AP1 Signaling Pathway (AID 357; active = well fitted curve in either direction with a large enough effect, not every such curve was filed as active). The conditions noted are these: ME-180 (cervical carcinoma) AP-1-bla reporter, EGF-induced, beta-lactamase ratio, 5 h; at 7.69 µM (top of the series) unless noted. In a few lines: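 First, ME-180 AP-1-bla cells were cultured overnight at 37 °C in low-serum Opti-MEM. Next, titrated compounds with EC50 EGF were incubated 5 hours. Finally, CCF4 was added for 2.5 hours and the 460/530 nm ratio recorded.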

Experiment [16] concerns the target Cytochrome P450 2C9 (Homo sapiens) (UniProt P11712). Put plainly: qHTS Assay for Inhibitors and Substrates of Cytochrome P450 2C9 (AID 883). Also: % is scaled to controls: 0 for no effect and ±100 for the full control effect; nearly all actives have a fitted effect of over 60% in size. In a few lines: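 CYP2C9 deoxyluciferin hydroxylation, 37C, 60 min with NADPH regeneration; 10nM enzyme, 100uM Luciferin-H (KM). Glo detection reagent stopped reaction; luminescence normalized to sulphaphenazole (57uM) full inhibition.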

The target in experiment [17] is Cytochrome P450 3A4 (Homo sapiens) (UniProt P08684). Put plainly: qHTS Assay for Activators of Cytochrome P450 3A4 (AID 885). Also: nearly all actives have a fitted effect of over 65% in size. The gist of the method: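 Human CYP3A4 (20 nM) with Luciferin-PPXE at 25 uM (its KM) in 200 mM KPO4; 10 min compound preincubation, then NADPH regeneration and 60 min reaction at RT. Luciferin read by luminescence; normalized to 57 uM ketoconazole full inhibition.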

Experiment [18] deals with Cytochrome P450 2D6 (Homo sapiens) (UniProt P10635). The experiment in a line: qHTS Assay for Inhibitors and Substrates of Cytochrome P450 2D6 (AID 891).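 Also: luciferin methyl ether substrate demethylated by CYP2D6 with NADPH regeneration; % is scaled to controls: 0 for no effect and ±100 for the full control effect; nearly all actives have a fitted effect of over 60% in size.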 In a few lines: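 Human CYP2D6 (5 nM) with 30 uM Luciferin-ME EGE (at Km) in 100 mM KPO4, compound preincubated 10 min, then NADPH regeneration system for 60 min at room temperature. Luciferin read by luminescence; normalized to 1.43 uM quinidine.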
Cytochrome P450 2D6 (Homo sapiens), sequence (P10635 whole entry, looked up): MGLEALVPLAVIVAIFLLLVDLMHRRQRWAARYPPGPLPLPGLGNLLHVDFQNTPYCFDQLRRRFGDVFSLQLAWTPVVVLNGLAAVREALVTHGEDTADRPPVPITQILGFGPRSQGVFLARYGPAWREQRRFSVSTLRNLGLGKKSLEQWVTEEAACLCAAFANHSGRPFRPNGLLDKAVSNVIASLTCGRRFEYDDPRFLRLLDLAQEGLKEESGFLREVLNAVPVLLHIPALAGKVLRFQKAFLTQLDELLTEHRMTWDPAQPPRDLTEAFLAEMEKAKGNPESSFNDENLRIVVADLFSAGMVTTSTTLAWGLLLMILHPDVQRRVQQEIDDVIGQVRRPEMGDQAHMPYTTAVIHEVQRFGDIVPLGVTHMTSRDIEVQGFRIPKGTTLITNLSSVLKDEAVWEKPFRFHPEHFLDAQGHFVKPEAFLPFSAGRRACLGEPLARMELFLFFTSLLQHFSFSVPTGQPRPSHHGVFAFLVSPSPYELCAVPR

Experiment [19] has as its target Cytochrome P450 2C19 (Homo sapiens) (UniProt P33261). The experiment in a line: qHTS Assay for Inhibitors and Substrates of Cytochrome P450 2C19 (AID 899). Also: % is scaled to controls: 0 for no effect and ±100 for the full control effect; nearly all actives have a fitted effect of over 60% in size. The gist of the method:
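In 50mM KPO4, the reaction held 5nM enzyme and KM-level (10uM) Luciferin-H EGE; it ran 60 min at 37C after NADPH regeneration and a 10 min compound preincubation. Luminescence values were scaled to 57uM ketoconazole as complete inhibition.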

Values joined by “and” are separate entries in the source; they are usually repeats but may differ in a detail not shown here. Equal entries are not always repeated. Values without a mark were called inactive. Records with an inconclusive call do not appear. Active and inactive are the calls of the source. Unless noted, calls follow the shape of the dose curve; as a rule, active = well fitted curve in the direction sought with a large enough effect; inconclusive = small, poorly fitted or top-dose-only effect, or another doubt; inactive = no such curve, though single readings can be large; an effect the other way counts as inactive or inconclusive.

Alpha-galactosidase A (Homo sapiens), sequence (P06280 whole entry, looked up): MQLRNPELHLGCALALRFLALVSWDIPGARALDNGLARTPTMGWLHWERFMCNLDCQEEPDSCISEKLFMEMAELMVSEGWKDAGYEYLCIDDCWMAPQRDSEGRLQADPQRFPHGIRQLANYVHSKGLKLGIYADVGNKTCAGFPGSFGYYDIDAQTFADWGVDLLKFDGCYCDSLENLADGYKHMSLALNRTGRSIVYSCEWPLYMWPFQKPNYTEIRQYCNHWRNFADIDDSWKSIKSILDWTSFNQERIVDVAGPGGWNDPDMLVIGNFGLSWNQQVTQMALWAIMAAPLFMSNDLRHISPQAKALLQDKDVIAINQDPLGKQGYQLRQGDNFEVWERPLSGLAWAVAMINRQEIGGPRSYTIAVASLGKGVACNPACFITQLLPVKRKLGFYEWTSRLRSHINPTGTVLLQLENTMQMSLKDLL
Pyruvate kinase PKM (Homo sapiens), sequence (P14618 whole entry, looked up): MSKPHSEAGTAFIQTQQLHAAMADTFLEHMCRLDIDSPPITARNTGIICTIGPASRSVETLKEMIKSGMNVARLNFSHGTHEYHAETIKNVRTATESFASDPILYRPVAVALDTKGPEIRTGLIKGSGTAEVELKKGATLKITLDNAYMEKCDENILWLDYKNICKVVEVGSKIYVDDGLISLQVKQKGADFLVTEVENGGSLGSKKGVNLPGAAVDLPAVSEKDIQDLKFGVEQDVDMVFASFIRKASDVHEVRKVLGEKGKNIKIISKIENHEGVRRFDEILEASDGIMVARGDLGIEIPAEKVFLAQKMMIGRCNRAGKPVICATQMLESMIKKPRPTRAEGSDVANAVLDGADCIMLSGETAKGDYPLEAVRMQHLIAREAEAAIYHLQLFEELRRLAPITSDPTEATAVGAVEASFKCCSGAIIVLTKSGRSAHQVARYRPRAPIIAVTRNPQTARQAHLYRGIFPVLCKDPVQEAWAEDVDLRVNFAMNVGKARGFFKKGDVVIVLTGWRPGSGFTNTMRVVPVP
Guanine nucleotide-binding protein G(i) subunit alpha-1 (Homo sapiens), sequence (P63096 whole entry, looked up): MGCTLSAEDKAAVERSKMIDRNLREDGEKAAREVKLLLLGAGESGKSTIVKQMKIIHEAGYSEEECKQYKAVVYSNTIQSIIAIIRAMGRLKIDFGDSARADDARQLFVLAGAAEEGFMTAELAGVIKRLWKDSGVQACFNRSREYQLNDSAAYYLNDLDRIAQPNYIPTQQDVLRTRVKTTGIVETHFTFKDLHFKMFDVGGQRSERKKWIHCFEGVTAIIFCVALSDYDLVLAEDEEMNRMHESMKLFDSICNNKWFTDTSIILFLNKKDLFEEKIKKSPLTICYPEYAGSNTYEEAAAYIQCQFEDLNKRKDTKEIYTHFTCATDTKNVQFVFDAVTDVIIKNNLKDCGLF
Pyruvate kinase (Leishmania mexicana), sequence (Q27686 2-499 E452W): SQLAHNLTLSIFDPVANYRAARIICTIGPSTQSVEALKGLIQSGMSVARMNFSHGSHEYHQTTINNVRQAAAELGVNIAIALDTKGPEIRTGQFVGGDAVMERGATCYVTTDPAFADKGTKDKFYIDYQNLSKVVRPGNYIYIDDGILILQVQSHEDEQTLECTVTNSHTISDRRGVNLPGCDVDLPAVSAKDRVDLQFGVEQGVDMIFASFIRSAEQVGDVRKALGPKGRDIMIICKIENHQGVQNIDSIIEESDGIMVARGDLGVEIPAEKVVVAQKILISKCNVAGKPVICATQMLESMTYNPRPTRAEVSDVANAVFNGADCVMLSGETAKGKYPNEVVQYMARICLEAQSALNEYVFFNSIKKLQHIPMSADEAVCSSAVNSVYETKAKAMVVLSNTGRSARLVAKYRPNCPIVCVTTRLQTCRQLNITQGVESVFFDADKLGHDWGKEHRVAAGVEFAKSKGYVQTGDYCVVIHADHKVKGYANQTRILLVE
Cytochrome P450 2C9 (Homo sapiens), sequence (P11712 whole entry, looked up): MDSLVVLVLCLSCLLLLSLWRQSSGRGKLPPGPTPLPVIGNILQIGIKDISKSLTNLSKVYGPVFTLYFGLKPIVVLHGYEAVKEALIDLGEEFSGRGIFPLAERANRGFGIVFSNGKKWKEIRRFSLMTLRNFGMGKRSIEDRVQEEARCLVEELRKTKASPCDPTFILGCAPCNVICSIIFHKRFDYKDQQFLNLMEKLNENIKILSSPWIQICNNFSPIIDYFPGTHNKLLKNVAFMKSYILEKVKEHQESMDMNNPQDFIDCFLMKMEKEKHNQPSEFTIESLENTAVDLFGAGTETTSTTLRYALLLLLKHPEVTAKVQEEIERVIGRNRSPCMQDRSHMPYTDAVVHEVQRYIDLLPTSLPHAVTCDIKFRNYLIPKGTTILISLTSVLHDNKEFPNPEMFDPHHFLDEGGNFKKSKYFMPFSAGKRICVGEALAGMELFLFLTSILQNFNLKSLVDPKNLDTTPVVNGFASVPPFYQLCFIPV
3',5'-cyclic-AMP phosphodiesterase 4B (Homo sapiens), sequence (Q07343 whole entry, looked up): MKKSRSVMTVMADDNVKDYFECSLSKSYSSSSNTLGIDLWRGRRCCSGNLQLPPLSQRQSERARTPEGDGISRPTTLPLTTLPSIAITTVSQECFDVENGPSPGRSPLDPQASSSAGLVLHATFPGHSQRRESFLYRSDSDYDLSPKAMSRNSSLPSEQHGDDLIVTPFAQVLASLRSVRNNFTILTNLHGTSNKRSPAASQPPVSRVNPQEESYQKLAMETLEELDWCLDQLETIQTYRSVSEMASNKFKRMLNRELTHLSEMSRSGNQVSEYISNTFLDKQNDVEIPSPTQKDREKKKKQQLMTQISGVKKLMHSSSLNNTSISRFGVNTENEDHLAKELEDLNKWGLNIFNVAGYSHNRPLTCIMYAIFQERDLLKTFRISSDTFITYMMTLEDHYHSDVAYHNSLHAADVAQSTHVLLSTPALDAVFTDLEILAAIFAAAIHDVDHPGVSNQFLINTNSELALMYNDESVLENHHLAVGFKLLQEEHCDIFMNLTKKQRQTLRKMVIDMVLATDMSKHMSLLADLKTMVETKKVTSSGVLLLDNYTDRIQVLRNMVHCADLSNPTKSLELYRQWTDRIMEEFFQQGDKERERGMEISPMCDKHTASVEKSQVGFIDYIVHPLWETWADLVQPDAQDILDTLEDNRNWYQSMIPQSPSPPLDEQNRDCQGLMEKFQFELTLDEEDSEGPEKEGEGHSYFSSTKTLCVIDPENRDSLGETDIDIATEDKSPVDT

Consider `NC[C@H](O)C1CCCCCCC1`, for which the Potency result in experiment [1], in [6], in experiment [7], in experiment [10] and in experiment [14] was “inactive” each time. The activity change, negative = inhibition in experiment [2] was 4.63% [at 38 µM]. Also, the activity, negative = inhibition in experiment [3] was 14.7% [at 38 µM]. The Potency in experiment [4] and in experiment [5] was more than 46 µM throughout. Moreover, the call in experiment [8], in [9], in [11], in experiment [12] and in experiment [13] was inactive.
In the case of `C[C@@]12C(=O)OC(=O)[C@@]1(C)[C@H]1CC[C@@H]2O1`, the activity change, negative = inhibition in [15] is -102% [at 38 µM] (active); in experiment [2], -104% [at 38 µM] (active). Also, the Potency result in [1], in [6], in experiment [7], in [16], in experiment [17] and in experiment [18] was “inactive” in each case. In addition, the Potency result in [19] and in experiment [14] was “inactive” throughout. Also, the Potency in [5] was more than 46 µM. In addition, the molecule was called inactive in experiment [8], in experiment [11], in experiment [12] and in experiment [13].
Consider `COC(=O)[C@H]1[C@H]2C[C@H]3c4[nH]c5ccccc5c4CCN3C[C@@H]2CC[C@@H]1O`, for which the activity change, negative = inhibition in [15] was 3.48% [at 38 µM] and 8.69% [at 38 µM]; in experiment [2] it was -14.1% [at 38 µM]. Besides, the activity, negative = inhibition in [3] was 1% [at 38 µM] and -19.7% [at 38 µM]. For the same molecule, the Potency entry in experiment [6], in experiment [7] and in experiment [14] was “inactive” each time. Moreover, the molecule was called inactive in experiment [8], in experiment [9], in experiment [11], in [12] and in experiment [13].
For the molecule `C#C[C@@]1(O)CC[C@H]2[C@H]3CCC4=Cc5oncc5C[C@]4(C)[C@@H]3CC[C@@]21C`, in experiment [15], the activity change, negative = inhibition was -22.8% [at 38 µM]. In addition, the figures for the Potency in [1], in experiment [4] and in experiment [5] were 12.6 µM (active), more than 46 µM and more than 46 µM, respectively. In experiment [3], the activity, negative = inhibition is 6.25% [at 38 µM]. Besides, the Potency result in experiment [6] is “inactive”.
For `CCN1/C(=C\C(C)=O)Sc2ccc(OC)cc21`, the activity change, negative = inhibition was -18.4% [at 38 µM] in [15] and 10.3% [at 38 µM] in experiment [2]. Also, in [3], the activity, negative = inhibition is 2.84% [at 38 µM]. The Potency in experiment [4] and in [5] was more than 46 µM in each case. For the same molecule, the Potency entry in experiment [6], in experiment [7], in experiment [16], in [18] and in experiment [19] was “inactive” in each case.
